Calls of active or inactive are those of the source. The call rests on the fitted dose curve; in most records, active means well fitted curve in the direction sought with a large enough effect; inconclusive means small, poorly fitted or top-dose-only effect, or another doubt; inactive means no such curve, though single readings can be large or run the other way.
target: Alpha-galactosidase (Coffea arabica) (UniProt Q42656); test: Counterscreen for Glucocerebrosidase Inhibitors: qHTS Assay for Coffee Bean alpha-Galactosidase at pH 4.5 (AID 957); settings: purified coffee bean alpha-galactosidase, fluorogenic substrate; series mostly up to 76.9 µM
Source text: NIH Chemical Genomics Center [NCGC]
NIH Molecular Libraries Screening Centers Network [MLSCN]
PI Name: Zheng, Wei [NIH]
Alpha-galactosidase is a homodimeric glycoprotein that hydrolyzes the terminal alpha-galactosyl moieties from glycolipids and glycoproteins. Deficiency of this enzyme results in Fabry Disease with progressive accumulation of globotriaosylceramide and other glycosphingolipids in vascular endothelial cells that causes renal failure, myocardial infarction and stroke, and premature death in patients. It has reported that the improper folding and trafficking of alpha-galactosidase resulted from the genetic mutations may account for a significant numbers of Fabry patients. […] We optimized this coffee bean alpha-galactosidase assay in 1536-well plate format as a counter-screen assay for identifying the selective small molecule inhibitors of other lysosomal enzymes.
NCGC Assay Protocol Summary:
This is a fluorogenic enzyme assay with 4-Methylumbelliferyl alpha-D-galactopyranoside as the substrate and green coffee bean […] (from Sigma-Aldrich) as the enzyme preparation. Upon the hydrolysis of this fluorogenic substrate, the resulting product, […]. 4-Methyllumbelliferone, can be excited at 365 nm and emits at 440 nm which can be detected by a standard fluorescence plate reader. Data were normalized to the controls for basal activity (without enzyme) and 100% activity (with enzyme). In the AC50 values were determined from concentration-response data modeled with the standard Hill equation.
Assay buffer: 50 mM citric acid, 0.005% Tween-20, pH 4.5. (pH 5.9 is an optimal condition for this enzyme assay. This assay in pH 4.5 is used for comparison the inhibitor activities with the human alpha-galactosidase assay)
1536-well assay protocol for the coffee bean alpha-galactosidase:
(1) Add 2 ul/well of enzyme (2 nM final)
(2) Add 23 nL compounds in DMSO solution. The final titration was 0.7 nM to 77 uM.
(3) Add 1 ul of substrate (80 uM final)
(4) Incubate at room temperature for 20 min.
(5) Add 2 ul stop solution (1M NaOH and 1M Glycine mixture, pH 10)
(6) Detect the assay plate in a ViewLux plate reader (PerkinElmer) with Ex=365 nm and Em=440nm.
Keywords: Alpha-galactosidase, Fabry Disease, pharmacological chaperone, chaperone therapy, high throughput screening, alpha-galactosidase inhibitor, MLSMR, MLSCN, NIH Roadmap, qHTS and NCGC

Chain of Alpha-galactosidase (Coffea arabica) (Q42656 whole entry, looked up): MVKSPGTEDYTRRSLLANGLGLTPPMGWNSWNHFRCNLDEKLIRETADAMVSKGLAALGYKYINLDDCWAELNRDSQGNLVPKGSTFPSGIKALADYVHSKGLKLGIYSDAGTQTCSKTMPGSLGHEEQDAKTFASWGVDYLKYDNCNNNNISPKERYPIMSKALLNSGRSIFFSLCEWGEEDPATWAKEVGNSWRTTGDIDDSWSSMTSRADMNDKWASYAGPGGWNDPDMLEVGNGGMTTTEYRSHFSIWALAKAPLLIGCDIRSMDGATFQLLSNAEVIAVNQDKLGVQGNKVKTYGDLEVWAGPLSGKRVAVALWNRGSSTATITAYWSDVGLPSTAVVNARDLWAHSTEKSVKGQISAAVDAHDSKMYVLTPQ

Compound | outcome
O=c1[nH]c2ccccc2n1CCCN1CCC(n2c(=O)[nH]c3cc(Cl)ccc32)CC1 | inactive
Cc1cnc(C(=O)NCCc2ccc(S(=O)(=O)NC(=O)NC3CCCCC3)cc2)cn1 | inactive
CCOC(=O)c1ncn2c1CN(C)C(=O)c1cc(F)ccc1-2 | inactive
Cc1ncc(CNC(=O)N(CCCl)N=O)c(N)n1 | inactive
Cc1[nH]c(=O)c(C#N)cc1-c1ccncc1 | inactive
Cc1nc2n(c(=O)c1CCN1CCC(c3noc4cc(F)ccc34)CC1)CCCC2 | inactive
Clc1ccc(C(c2ccccc2Cl)C(Cl)Cl)cc1 (stereo not given) | inactive
Cc1ccccc1N1C(=O)c2cc(S(N)(=O)=O)c(Cl)cc2NC1C (stereo not given) | inactive
COc1cc2c(c(OC)c1OC)-c1ccc(OC)c(=O)cc1[C@@H](NC(C)=O)CC2 | inactive
Clc1ccc2c(c1)C(N1CCNCC1)=Nc1ccccc1O2 | inactive
CCC1(c2ccccc2)C(=O)NCNC1=O | inactive
O=C1c2c(O)ccc(O)c2C(=O)c2c(NCCNCCO)ccc(NCCNCCO)c21 | inactive
CC1=C(/C=C/C(C)=C/C=C/C(C)=C/C(=O)Nc2ccc(O)cc2)C(C)(C)CCC1 | inactive
CCOC(=O)N1CCC(=C2c3ccc(Cl)cc3CCc3cccnc32)CC1 | inactive
N#CC(C#N)=Cc1ccc(O)c(O)c1 | inactive
CC(=O)Nc1nnc(S(N)(=O)=O)s1 | inactive
COC(=O)[C@H]1[C@H]2C[C@@H]3c4[nH]c5cc(OC)ccc5c4CCN3C[C@H]2C[C@@H](OC(=O)c2cc(OC)c(OC)c(OC)c2)[C@@H]1OC | inactive
Nc1nc2c(ncn2COC(CO)CO)c(=O)[nH]1 | inactive
CC1(C)NC(=O)N(c2ccc([N+](=O)[O-])c(C(F)(F)F)c2)C1=O | inactive
Cc1ccc(S(=O)(=O)NC(=O)NN2CCCCCC2)cc1 | inactive

Compound | outcome
CC(C)OC(=O)C(C)(C)Oc1ccc(C(=O)c2ccc(Cl)cc2)cc1 | inactive
N=c1nc(N2CCCCC2)cc(N)n1O | inactive
CCCC(C)(COC(N)=O)COC(=O)NC(C)C (stereo not given) | inactive
CC(C)C(=O)Nc1ccc([N+](=O)[O-])c(C(F)(F)F)c1 | inactive
NN=C(N)N | inactive
CC1=NS(=O)(=O)c2cc(Cl)ccc2N1 | inactive
Fc1ccc([C@@H]2CCNC[C@H]2COc2ccc3c(c2)OCO3)cc1 | inactive
CN1CCC(=C2c3ccccc3C=Cc3ccccc32)CC1 | inactive
CC(C)[N+](C)(CCOC(=O)C1c2ccccc2Oc2ccccc21)C(C)C | inactive
O=C(C1CCCCC1)N1CC(=O)N2CCc3ccccc3C2C1 (stereo not given) | inactive
Nc1ncn([C@@H]2O[C@H](CO)[C@@H](O)[C@H]2O)c(=O)n1 | inactive
CCN(CC)CCOC(=O)C1(C2CCCCC2)CCCCC1 | inactive
CC[N+](C)(C)c1cccc(O)c1 | inactive
Nc1ccncc1 | inactive
N[C@@H]1CONC1=O | inactive
CN1CCN(CCCN2c3ccccc3Sc3ccc(Cl)cc32)CC1 | inactive
CCN(CC)CCNC(=O)c1cc(Cl)c(N)cc1OC | inactive
CCCC(CCC)C(=O)O | inactive
NNc1nncc2ccccc12 | inactive
CN(C)CCCN1c2ccccc2CCc2ccc(Cl)cc21 | inactive

— PubChem BioAssay (NCATS)
